In PubChem BioAssay:
The source made the active and inactive calls. Unless noted, the rule behind the calls is not given here.

Columns and labels:
[1] = A549 cell viability effects, profiling panel, calcein-AM fluorescence, 48 h, basal (AID 1162); conditions: higher = more signal; note: test concentration not given here
[2] = adipocyte viability effects, profiling panel, cell-based, 3T3-L1 adipocytes, calcein-AM fluorescence, 48 h, basal (AID 1163); conditions: 3T3-L1 adipocytes viability, higher = more signal; note: test concentration not given here
[3] = HepG2 cell viability effects, profiling panel, calcein-AM fluorescence, 48 h, basal (AID 1164); conditions: higher = more signal; note: test concentration not given here
[4] = MM1S cell viability effects, profiling panel, calcein-AM fluorescence, 48 h, basal (AID 1165); conditions: higher = more signal;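 note: viability of MM1S multiple myeloma cells under basal unstimulated conditions; test concentration not given here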
[5] = basal RPMI8226 viability, no added stimulus, profiling panel, cell-based, calcein-AM fluorescence, 48 h, PK04 Diversity Set (AID 1166); conditions: RPMI8226 myeloma viability, higher = more signal;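 note: cells grown under basal conditions without added stimulus; test concentration not given here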
[6] = basal HepG2 mitochondrial membrane potential changes, profiling panel, cell-based, JC-1 fluorescence, 24 h, 100 nL compound (AID 1167); conditions: higher = more signal; note: test concentration not given here
[7] = basal 3T3-L1 adipocyte mitochondrial potential changes, profiling panel, cell-based, JC-1 fluorescence, 3T3-L1 adipocytes, 24 h, 100 nL compound (AID 1168); conditions: JC-1 mitochondrial fluorescence, higher = more signal, called active from +8 up or from −8 down; note: test concentration not given here
[8] = basal RPMI8226 mitochondrial membrane potential changes, profiling panel, cell-based, JC-1 fluorescence, 24 h, 100 nL compound (AID 1169); conditions: RPMI8226 myeloma, JC-1 mitochondrial potential fluorescence, higher = more signal; note: test concentration not given here
[9] = basal MM1S mitochondrial membrane potential changes, profiling panel, cell-based, JC-1 fluorescence, 24 h, 100 nL compound (AID 1170); conditions: higher = more signal; note: test concentration not given here
[10] = A549 lung cancer cell viability effects, profiling panel, resazurin fluorescence, 24 h, PK04 Diversity Set (AID 1171); conditions: higher = more signal, called active from +8 up or from −8 down; note: test concentration not given here
[11] = HepG2 liver cancer cell viability effects, profiling panel, resazurin fluorescence, 24 h, PK04 Diversity Set (AID 1172); conditions: higher = more signal; note: test concentration not given here
[12] = basal S. cerevisiae growth modulation, no modifier, primary screen, OD600, strain BY4716, 24 h, basal condition (AID 1173); conditions: OD600, 24 h, higher = more signal, called active from +8 up or from −8 down
[13] = MM1S myeloma cell viability, profiling panel, resazurin fluorescence, basal, 24 h, PK04 Diversity Set (AID 1174); conditions: higher = more signal, called active from +8 up or from −8 down;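 note: MM1S multiple myeloma cell line; test concentration not given here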
[14] = molecular target: Dihydroorotate dehydrogenase (quinone), mitochondrial (Plasmodium falciparum (isolate 3D7)) (UniProt Q08210); test: PfDHODH enzyme inhibitors, primary screen, biochemical, C-terminal His tag, absorbance 600 nm (AID 1175); conditions: DCIP absorbance 600 nm, higher = more signal, called active from +8 up or from −8 down;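 note: recombinant parasite enzyme with a five histidine tag at its C terminus; test concentration not given here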
[15] = P. aeruginosa biofilm formation inhibitors, primary screen, strain PAO1, LB-PBS medium, absorbance 600 nm (AID 1176); note: test concentration not given here; conditions: P. aeruginosa PAO1 growth/biofilm, A600, 12 h; higher = more signal
[16] = S. cerevisiae RM11-1a growth modifiers, primary screen, strain RM11-1a, OD600, basal, 24 h (AID 1177); conditions: OD600, 24 h, higher = more signal, called active from +8 up or from −8 down;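 note: cultures grown under basal conditions with no added stressor; test concentration not given here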
[17] = E. coli acrAB mutant growth effects, primary screen, E. coli filamentation inducers, strain DRC39, OD650, 24 h (AID 1178); conditions: higher = more signal, called active from +8 up or from −8 down;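 note: growth measured as culture turbidity by optical density at 650 nm; test concentration not given here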
[18] = E. coli acrAB mutant growth effects, primary screen, E. coli filamentation inducers, strain DRC39, OD650, 48 h (AID 1179);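 note: screen aims at cell division blockers that make cells filament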; conditions: E. coli DRC39 delta-acrAB growth, higher = more signal, called active from +8 up or from −8 down
[19] = RPMI8226 myeloma cell viability, profiling panel, resazurin fluorescence, basal, 24 h, PK04 Diversity Set (AID 1180); conditions: higher = more signal;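 note: RPMI8826 multiple myeloma cell line at 5000 cells per well; test concentration not given here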
[20] = molecular target: E3 ubiquitin-protein ligase XIAP (Homo sapiens) (UniProt P98170); test: XIAP binders, primary screen, biophysical, small-molecule microarray, fluorescence 635 nm (AID 1181); conditions: small-molecule microarray binding, higher = more signal;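 note: score merges 667 nm emission and signal to noise over triplicate slides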
Sequence of E3 ubiquitin-protein ligase XIAP (Homo sapiens) (P98170 whole entry, looked up): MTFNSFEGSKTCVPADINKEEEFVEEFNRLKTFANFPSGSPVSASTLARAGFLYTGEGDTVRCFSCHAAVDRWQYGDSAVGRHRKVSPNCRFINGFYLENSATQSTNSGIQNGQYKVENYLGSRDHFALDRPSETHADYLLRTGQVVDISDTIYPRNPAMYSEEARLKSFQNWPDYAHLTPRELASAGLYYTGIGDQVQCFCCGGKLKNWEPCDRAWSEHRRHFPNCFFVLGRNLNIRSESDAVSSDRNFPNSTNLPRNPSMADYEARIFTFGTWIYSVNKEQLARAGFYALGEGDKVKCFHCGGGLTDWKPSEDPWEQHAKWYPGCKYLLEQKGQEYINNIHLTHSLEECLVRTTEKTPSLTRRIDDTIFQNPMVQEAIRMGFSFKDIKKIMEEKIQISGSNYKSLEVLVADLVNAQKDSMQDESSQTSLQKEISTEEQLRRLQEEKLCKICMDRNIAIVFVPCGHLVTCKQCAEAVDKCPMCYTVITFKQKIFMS

Sequence of Dihydroorotate dehydrogenase (quinone), mitochondrial (Plasmodium falciparum (isolate 3D7)) (Q08210 whole entry, looked up): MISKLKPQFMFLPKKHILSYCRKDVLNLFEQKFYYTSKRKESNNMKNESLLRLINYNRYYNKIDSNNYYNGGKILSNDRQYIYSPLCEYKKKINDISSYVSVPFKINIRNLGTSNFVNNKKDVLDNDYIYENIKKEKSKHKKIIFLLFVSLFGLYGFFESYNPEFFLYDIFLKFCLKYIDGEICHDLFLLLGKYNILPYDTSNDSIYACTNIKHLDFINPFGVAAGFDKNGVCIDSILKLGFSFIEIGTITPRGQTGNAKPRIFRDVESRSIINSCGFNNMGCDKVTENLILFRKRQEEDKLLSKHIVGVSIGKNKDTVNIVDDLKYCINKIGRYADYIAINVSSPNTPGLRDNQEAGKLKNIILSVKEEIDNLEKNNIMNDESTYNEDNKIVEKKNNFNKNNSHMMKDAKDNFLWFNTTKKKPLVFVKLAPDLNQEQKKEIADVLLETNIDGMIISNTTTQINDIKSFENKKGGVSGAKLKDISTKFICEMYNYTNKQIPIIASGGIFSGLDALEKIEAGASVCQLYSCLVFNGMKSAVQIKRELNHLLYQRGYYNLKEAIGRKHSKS

Compound | z-score [1] | z-score [2] | z-score [3] | z-score [4] | z-score [5] | z-score [6] | z-score [7] | z-score [8] | z-score [9] | z-score [10] | z-score [11] | z-score [12] | z-score [13] | composite z-score [14] | z-score [15] | z-score [16] | z-score [17] | z-score [18] | z-score [19] | composite z-score [20]
COc1ccc([Si](C)(C)[C@H]2[C@H](CC(=O)N3Cc4ccccc4C[C@H]3CO)O[C@@]3(C(=O)N(Cc4cccc(N5CCC5=O)c4)c4ccccc43)[C@@H]2C)cc1 | 0.0575 | 0.441 | -0.616 | -2.68 | -3 | 0.419 | 0.465 (inactive) | -1.02 | -1.23 | -0.919 (inactive) | -0.774 | 0.472 (inactive) | -2.31 (inactive) | -2.72 (inactive) | 0.389 (inactive) | 2.58 (inactive) | 0.675 (inactive) | 0.398 (inactive) | -2.01 | -0.0393
COC(=O)[C@H](Cc1ccccc1)N[C@@H](/C=C/C1CC1)[C@H](O)Cc1ccccc1 | 0.168 | -0.0648 | -0.438 | -0.608 | -0.507 | -0.908 | -0.124 (inactive) | -1.17 | -0.594 | 0.778 (inactive) | 0.717 | -2.78 (inactive) | 0.488 (inactive) | 0.342 (inactive) | 0.0117 (inactive) | 0.584 (inactive) | -0.053 (inactive) | -0.181 (inactive) | 0.484 | -0.0559
Cc1ccc(S[C@]2(C(=O)NCCCN(C)C)CC(=O)N(Cc3ccccc3C(F)(F)F)[C@@H]2c2ccc(CO)cc2)cc1 | 0.397 | -0.22 | 0.41 | 0.306 | 0.595 | 1.47 | 0.0218 (inactive) | 0.139 | 0.427 | -0.515 (inactive) | -0.758 | -0.362 (inactive) | 0.515 (inactive) | -0.0819 (inactive) | -0.0807 (inactive) | -0.329 (inactive) | 0.252 (inactive) | 0.164 (inactive) | 0.119 | -0.267
CC(C)C(=C=CC[C@H](O)c1ccc(OCCO)cc1)CCO | 0.421 | 0.799 | 0.101 | -3.35 | -2.14 | -1.55 | -0.722 (inactive) | -0.881 | -0.0147 | 1.05 (inactive) | 0.933 | -1.87 (inactive) | -0.69 (inactive) | -0.324 (inactive) | 0.825 (inactive) | -0.269 (inactive) | -0.732 (inactive) | -0.794 (inactive) | -0.0148 | 0.223
CN1C(=O)C2C=CC(C(O)C#Cc3ccccc3)N(N3CCCCC3)C2C1=O (stereo not given) | -0.388 | -0.382 | -0.149 | 0.241 | 0.609 | -0.242 | 0.567 (inactive) | 0.382 | -0.547 | -0.913 (inactive) | -0.279 | -0.375 (inactive) | -0.347 (inactive) | -1.07 (inactive) | 0.614 (inactive) | -0.0362 (inactive) | -0.276 (inactive) | -0.884 (inactive) | -0.0142 | -0.0474
Cc1ccc([C@@H]2C[C@@H](Sc3ccccc3)[C@H](C(=O)O)CN2S(=O)(=O)c2ccc(C)cc2)cc1 | -0.687 | 0.154 | -0.316 | -0.681 | -3.33 | -1.2 | -0.183 (inactive) | -0.268 | 0.928 | 0.39 (inactive) | 0.391 | -1.58 (inactive) | -1.48 (inactive) | -0.351 (inactive) | 0.657 (inactive) | 0.455 (inactive) | -0.634 (inactive) | -0.518 (inactive) | -0.738 | 0.312
NC(=O)NCC#Cc1ccc2c(c1)[C@]1(C(=O)N2)[C@H](c2ccc(O)cc2)N2[C@H](c3ccccc3)[C@H](c3ccccc3)OC(=O)[C@H]2[C@@H]1C(=O)O | 0.517 | 0.145 | 0.829 | 0.343 | -1.12 | -1.2 | -1.47 (inactive) | 0.183 | -0.713 | -0.397 (inactive) | 0.587 | 0.453 (inactive) | 0.277 (inactive) | -0.268 (inactive) | 0.237 (inactive) | 0.726 (inactive) | -0.338 (inactive) | -0.176 (inactive) | 0.772 | 0.0975
[N-]=[N+]=NCc1ccccc1[C@@H]1OC(c2ccc(OCCCO)cc2)=N[C@]1(Cc1ccccc1)C(=O)NCC(O)CO (stereo not given in full) | 0.939 | -1.16 | 0.78 | -1.07 | -0.596 | -0.474 | -0.672 (inactive) | -0.596 | -0.471 | 0.424 (inactive) | 0.597 | -0.293 (inactive) | -0.869 (inactive) | -0.0408 (inactive) | 1.35 (inactive) | -0.0888 (inactive) | -0.151 (inactive) | -0.465 (inactive) | -0.665 | -0.0294
